TIM10 inh: growth inhibitors of isogenic TIM10 control yeast, primary screen, counter-screen for tim10-1 yeast inhibitor project, luminescence, uHTS; S. cerevisiae TIM10 strain growth, BacTiter-Glo luminescence, 24 h; inhibition, % at 10 µM; 1.4% of 330,000 active; AID 463195, 2010;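 active = inhibition of 40% or more at the single tested concentration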;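 also: wild-type TIM10 isogenic control strain grown at permissive 25 °C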
NALP3 yeast inh: NALP3 inflammasome inhibitors in reconstituted yeast, primary screen, luminescence, uHTS | Yeast reconstituted NLRP3/ASC/caspase-1, beta-gal luminescence, 24 h | AID 2825, 2010 | inhibition, % at 10 µM | 0.39% of 330,000 active;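 active = inhibition of 50% or more; inactive = inhibition below 50%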;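 also: plate controls were induced DMSO wells for no effect and uninduced yeast grown without galactose for full effect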
tim23-1 inh: growth inhibitors of tim23-1 mutant yeast, primary screen, luminescence, uHTS | 1.3% of 330,000 active | S. cerevisiae tim23-1 growth, BacTiter-Glo luminescence, 24 h | inhibition, % at 20 µM;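 active = growth inhibition of the mutant yeast at or above 50%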;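 also: temperature-sensitive mutant grown at 25 °C; plate controls were DMSO-treated mutant yeast for no effect and medium wells lacking yeast for full effect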
NALP1 inh: NALP1 inflammasome inhibitors in reconstituted yeast, colorimetric, S. cerevisiae, triplicate retest | S. cerevisiae NALP1/ASC/caspase-1 growth, X-gal OD620, 72 h | inhibition, % at 10 µM | 0.61% of 280,000 active | AID 2071, 2009; in the data active = inhibition mostly above about 24%, no sharp cut-off; inactive = mostly below about 32%
V-ATPase pH: regulators of yeast V-ATPase proton pumping, primary screen, pHLuorin cytosolic pH fluorescence; response, % at 10 µM; 0.37% of 350,000 active; S. cerevisiae; in the data active = response mostly above about 7.3%, no sharp cut-off; inactive = mostly below about 5.4%; also: actives read high
tim10-1 inh: growth inhibitors of tim10-1 mutant yeast, primary screen, luminescence, uHTS; S. cerevisiae tim10-1 ts strain growth, BacTiter-Glo, 24 h; inhibition, % at 20 µM; 2.2% of 330,000 active;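 active = inhibition of at least 40%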;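 also: mutant grown at 25 °C; 0% = DMSO wells with yeast and 100% = wells holding no yeast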
Numbers without * were called inactive; · = not tested or not shown. Rows were chosen to be rich in hits. Some 4.2% of all compounds tested hit in one or more screens of this group.

SMILES | TIM10 inh | NALP3 yeast inh | tim23-1 inh | NALP1 inh | V-ATPase pH | tim10-1 inh
CNC(=O)CSc1nnc(-c2cnccn2)n1C | -8 | 9 | -2 | 26* | 3 | -3
COc1ccc(-c2csc(N(CCCN(C)C)C(=O)c3ccc(C(C)(C)C)cc3)n2)cc1 | 4 | 14 | 19 | 13 | -6 | 18
COc1ccc(OC)c(-c2cc(C(=O)N3CCN(c4ccccc4)CC3)no2)c1 | 15 | 21 | 26 | -14 | 18* | 33
CN(C)c1ncc(S(=O)(=O)c2ccccc2)c(=O)[nH]1 | 15 | -2 | -5 | 0 | 2 | -7
CC(C)(C)c1ccc(-c2nc(N)nc(N)n2)cc1 | 16 | 19 | 11 | · | -3 | 8
N#Cc1nccnc1S(=O)(=O)c1cccs1 | 5 | 46 | 2 | 23* | 8 | 22
Cc1cc(C)cc(NS(=O)(=O)c2ccc(NC(=S)NC(=O)c3cccs3)cc2)c1 | 36 | 9 | 27 | -7 | -10 | 18
O=C(O)C1C2C=CC(C2)C1C(=O)NCc1ccc(Cl)c(Cl)c1 (stereo unspecified) | -1 | 4 | 0 | 47* | -2 | 12
CC(C)NC(=O)c1ccc(-c2ccccc2C(F)(F)F)o1 | 18 | 45 | 30 | 7 | 0 | 26
O=S(=O)(c1ccccc1)c1cnc2ccccc2c1 | -3 | 46 | 10 | · | -2 | 11
O=C(/C=C/c1ccco1)OCc1nnc(-c2ccccc2)o1 | 6 | 35 | 9 | 9 | -3 | 4
CC(C)C(=O)Nc1ccccc1N1CCN(S(C)(=O)=O)CC1 | 9 | -6 | -10 | 24 | -5 | 8
CCOc1ccc(N/C(N)=N/c2nc(CSc3nnc(C)s3)cc(=O)[nH]2)cc1 | -4 | 7 | -1 | 39* | 0 | -10
CN(C)CC(CCC(CN(C)C)C(=O)c1ccccc1)C(=O)c1ccccc1 (stereo unspecified) | · | · | · | 26* | -3 | ·
C(=C\c1ccncc1)/c1ccccc1 | 19 | -16 | 26 | 17 | 18* | 23
O=C(O)/C(=C\c1ccc(Cl)c([N+](=O)[O-])c1)c1ccc(S(=O)(=O)N2CCCCC2)s1 | 25 | 11 | 28 | -10 | 3 | 31
CCCCc1cc(=O)oc2cc(OCc3nn[nH]n3)ccc12 | 2 | 14 | -9 | 22 | 18* | -4
CC1(C)CC(=O)C=C(Nc2ccc(F)cc2)C1 | -3 | 16 | 12 | · | 14* | -7
O=C(CSc1ccc2nnc(-c3cccnc3)n2n1)Nc1cccc(F)c1 | 20 | 14 | 10 | 8 | 1 | 8
Cc1cccc2sc(N(CCN(C)C)C(=O)/C=C/c3cccs3)nc12 | 29 | 39 | 10 | 54* | -1 | 13
COc1ccc(Cl)cc1N1C(=O)c2cccnc2C1=O | 6 | -2 | 5 | 2 | 18* | 5
COc1ccc(CCNC(=O)Cn2cnc3c(nnn3Cc3ccc(C)cc3)c2=O)cc1OC | -8 | 8 | -19 | 11 | 5 | -6
Cc1ccc(C(=O)Nc2nnc(SCC(=O)N3CCCc4ccccc43)s2)cc1 | 18 | 6 | 25 | 36 | 9.0* | 37
Nc1ccccc1SCc1csc(-c2ccc(Cl)cc2)n1 | 23 | 36 | 30 | 40* | -1 | 26
CCc1cc(=O)oc2cc(OCC(=O)N(CC)CC)c(Cl)cc12 | 4 | -4 | 14 | 7 | 2 | 0
COc1ccc(C(=O)C(CCCCC(CN(C)C)C(=O)c2ccc(OC)cc2)CN(C)C)cc1 (stereo unspecified) | 6 | 8 | 3 | 25* | 2 | -5

Bioassay records from PubChem BioAssay.
